Measurements: PubChem BioAssay (NCI)
Compounds without any hit were thinned out: in the full panel of roughly 83,000, 20% have a hit.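 How to read the values: 0–100, growth inhibition (40 = 60% inhibited); 0, no net growth; -100 to 0, cell death (-40 = 40% of starting cells died; -100 = all dead).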 Values without a mark were called inactive. Activity calls are given as the source filed them.

These molecules were tested on SK-MEL-2 melanoma (assay: NCI-60 one-dose screen, 48 h (100 = growth as untreated, 0 = no growth, -100 = all killed)). Details: 10 µM unless noted.
Method: Growth inhibition of the SK-MEL-2 human tumor cell line is measured as a screen for anti-cancer activity. Cells are grown in 96 well plates and exposed to the test compound for 48 hours. Compounds are tested at a single concentration, which is 10^-5 M for most compounds. The reported endpoint is percent growth (GI% or GIPRCNT), where numbers from 0 - 100% represent growth inhibition, and numbers from -100% - 0 represent cell death. For example, a value of 40 represents 60% growth inhibition. A value of 0 means no net growth occurred over the course of the experiment. A value of -40 indicates 40% of cells at the beginning of the experiment died by the end of the experiment. A value of -100 means all cells are dead at the end of the experiment.
NCI-60 Human Tumor Cell Lines Screen was performed using the standard one-dose NCI protocol, which is described in more detail at https://dtp.cancer.gov/discovery_development/nci-60/default.htm.
Compounds with GIPRCNT values below 10 were considered active. Activity score was based on GIPRCNT using the following formula: […]
Score is 0 for GIPRCNT values of 100 or above, 50 for GIPRCNT values of 0, and 100 for GIPRCNT values of -100.
For O=C(c1ccccc1)C(CN1CCOCC1)c1ccccc1 (stereo not given), the growth was -8.58% (active).
With Nc1c(Cl)cc(N=Nc2ccccc2)cc1Cl the growth was 61.3%.
Molecule Cc1cc(N2CCCCC2)nc(N(CCNc2ccnc3cc(Cl)ccc23)Cc2ccco2)n1 has a growth of 76.4%.
With Cc1nn2c(-c3nc4cc(Cl)c(Cl)cc4[nH]3)c(-c3ccc(F)cc3)nc2s1 the growth was 57.9%.
Molecule CCOc1ccc(NC(=O)c2ccoc2COc2ccccc2)cc1 has a growth of 106%.
With COC(=O)[C@]12CC[C@@H](C(=O)/C=C/c3cccnc3)[C@@H]1[C@H]1CC[C@@H]3[C@@]4(C)C/C(=C/c5cccnc5)C(=O)C(C)(C)[C@@H]4CC[C@@]3(C)[C@]1(C)CC2 the growth was -61.1% (active).
With NC1=NN(c2ccccc2)C(=O)/C1=C/c1ccc(Cl)cc1 the growth was 96.2%.
With COc1cc(-c2cc3ncccc3c3nc(OCCN(C)C)c4cccnc4c23)cc(OC)c1OC the growth was 19.8%.
CC(C)(C)n1cc(-c2ccnc(NCCCNS(=O)(=O)c3ccc(Cl)cc3)c2)c(-c2cccc(F)c2)n1 showed a growth of 88.4%.
Molecule C/C(=C(/c1ccccc1)c1ccc(N2C(=O)c3cccc4c(NCc5ccccc5)ccc(c34)C2=O)cc1)c1ccccc1 has a growth of 107%.
For CCCCCCCC(=O)SCC/C=C/[C@@H]1CC(=O)NCc2cccc(n2)CN(Cc2ccc(Cl)cc2)CC(=O)N[C@@H](C(C)C)C(=O)O1, the growth was 1.04% (active).
In the case of Cc1oc(-c2ccccc2Cl)cc1C(=O)Nc1ccc(S(N)(=O)=O)cc1, the growth is reported as 104%.
For COc1ccc(-c2cc(/C=C/C(=O)c3ccc(OC)c(OC)c3)[nH]n2)cc1, the growth was 69.2%.
O=C1c2ccccc2NC(c2cn(-c3ccccc3)nc2-c2cccnc2)N1Cc1ccccc1 (stereo not given) was tested, and the growth was 88%.
COc1ccc(NC(=O)c2ccc3c(c2)nc(-c2cc4ccccc4[nH]c2=O)n3-c2cc(C(C)(C)C)[nH]n2)cc1 was tested, and the growth was 99.7%.
For CC1(C)C=CC[C@]2(C)[C@H]3CC[C@@H]4[C@H]5[C@H](C(=O)/C=C/c6cccnc6)CC[C@]5(CO)CC[C@@]4(C)[C@]3(C)CC[C@@H]12, the growth was -66.1% (active).
COc1cccc(-c2nn(-c3ccccc3)cc2-c2ccnc(NCCCNS(=O)(=O)c3ccc(C(F)(F)F)cc3)c2)c1 showed a growth of 19.3%.
In the case of Cc1cc2nc3c4cc(Cl)ccc4n(CCN(C)C)c3nc2cc1C, the growth is reported as 43.6%.
Oc1cccc2oc(=S)[nH]c12 gave a growth of 109%.
For COC(=O)[C@]12CC[C@@H](C)[C@H](C)[C@@H]1C1=CC(=O)[C@@H]3[C@@]4(C)C[C@@H](O)[C@H](O)[C@@]5(C)COC(=C45)C[C@@]3(C)[C@]1(C)CC2, the growth was 33.6%.
In the case of NCCn1cc(-c2nc(-c3c[nH]c4ncccc34)cs2)c2cc(F)ccc21, the growth is reported as 94.7%.
With COC(=O)[C@]12CC[C@@H](C)[C@H](C)[C@@H]1C1=CC[C@@H]3[C@@]4(C)C(c5ncon5)=C[C@@](C)(CO)C4=CC[C@@]3(C)[C@]1(C)CC2 the growth was -51% (active).
O=C(N/N=C\c1c(O)ccc2ccccc12)C1CC1 showed a growth of 35.1%.
For COc1ccc2c3c(c4ccccc4cc13)C(=O)N(CCN(C)CCN)C2=O, the growth was 22.3%.
Cc1nn(-c2ccc(Br)cc2)c2nc3[nH]c(=O)[nH]c(=O)c3nc12 showed a growth of 111%.
Molecule COc1ccc(O)c(-c2cc(-c3ccc(Cl)cc3)c(C#N)c(=O)[nH]2)c1 has a growth of 37.9%.
C#CCN=C[C@]12CC[C@@H](C(=C)C)[C@@H]1[C@H]1CC[C@@H]3[C@@]4(C)CCC(=O)C(C)(C)[C@@H]4CC[C@@]3(C)[C@]1(C)CC2 was tested, and the growth was 91.7%.
In the case of COc1ccc(-c2cc(=O)oc3ccc(Cl)cc23)cc1F, the growth is reported as 36.3%.
Molecule Cc1csc(Nc2nc(-c3cccc(Br)c3)nc(C(Cl)(Cl)Cl)n2)n1 has a growth of 104%.
In the case of Cc1ccc2[nH]cc(-c3nc(-c4cn(C)c5ncccc45)cs3)c2c1, the growth is reported as 89.4%.
Work on CCC(=O)c1c(C)[nH]c(C)c1C yielded a growth of 16.6%.
Molecule O=C1Nc2ccccc2/C1=C/c1cn(CCCn2c3ccccc3c(=O)c3ccccc32)c2ccccc12 has a growth of 84.4%.
With COC(=O)[C@]12CC[C@@H](C)[C@H](C)[C@@H]1C1=CC[C@@H]3[C@@]4(C)C[C@@H](OC(C)=O)[C@H](OC(C)=O)[C@@](C)(COC(C)=O)[C@@H]4[C@H](O)C[C@@]3(C)[C@]1(C)CC2 the growth was -2.42% (active).
In the case of N#Cc1c(-c2ccc(O)cc2)c2c(N)nn(-c3ccccc3)c2[nH]c1=O, the growth is reported as 103%.
With Nc1nc2c3ccncc3cc(-c3cccc(Cl)c3)c2c2cnccc12 the growth was 59.1%.
COc1ccc(OC)c(-c2c(C#N)c(-c3ccco3)nc3c2c(-c2ccccc2)nn3-c2ccccc2)c1 showed a growth of 99.4%.
O=C(N/N=C\c1ccccc1O)C1CC1 was tested, and the growth was 103%.
COc1ccc(C2CC(=O)c3c(nc4ccc(Cl)cc4c3N)C2)cc1 (stereo not given) gave a growth of 118%.
Cc1ccc(Nc2c(C(N)=O)cnc3ccc(S(=O)(=O)Nc4cc(C)on4)cc23)cc1 showed a growth of 109%.
For Cn1cc(-c2csc(-c3cn(CCN)c4ccc(F)cc34)n2)c2cccnc21, the growth was 93.3%.
